Values without a mark were called inactive. Inconclusive results are not listed. The source made the active and inactive calls. Unless noted, calls come from the whole dose curve.
Target: Lysosomal acid glucosylceramidase (Homo sapiens) (UniProt P04062)
Assay: Glucocerebrosidase-p2 (AID 348; in the data active = potency below about 10 µM)
Conditions: purified GBA, blue fluorogenic substrate, 40 min
Outline: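 Normal human glucocerebrosidase (0.2 nM) with blue fluorogenic substrate (80 uM final) in citrate/phosphate pH 5.9 with 10mM sodium taurocholate, 0.01% tween-20; 40 min RT, NaOH/glycine stop; fluorescence Ex 365/Em 440; AC50 from a titration from 0.6 nM upwards.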
Potency is the fitted concentration of half-maximal effect.

Sequence of Lysosomal acid glucosylceramidase (Homo sapiens) (P04062 whole entry, looked up): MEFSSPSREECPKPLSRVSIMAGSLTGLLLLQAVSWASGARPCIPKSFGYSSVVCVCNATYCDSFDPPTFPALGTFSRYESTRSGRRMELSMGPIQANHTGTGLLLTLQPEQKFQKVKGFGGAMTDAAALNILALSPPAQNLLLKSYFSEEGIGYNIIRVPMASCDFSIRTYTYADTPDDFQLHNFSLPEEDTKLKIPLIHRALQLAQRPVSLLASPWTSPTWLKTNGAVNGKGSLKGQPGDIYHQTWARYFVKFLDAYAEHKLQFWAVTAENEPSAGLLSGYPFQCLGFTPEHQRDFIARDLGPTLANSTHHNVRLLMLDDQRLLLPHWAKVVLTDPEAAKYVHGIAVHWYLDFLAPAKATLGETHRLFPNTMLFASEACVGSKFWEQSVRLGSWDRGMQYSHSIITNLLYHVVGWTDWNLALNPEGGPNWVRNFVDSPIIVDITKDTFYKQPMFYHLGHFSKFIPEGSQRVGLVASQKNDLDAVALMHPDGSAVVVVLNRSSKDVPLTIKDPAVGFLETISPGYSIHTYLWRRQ

| SMILES | Potency |
| --- | --- |
| Cc1cccc(CNc2ncnc3ccc(-c4ccc(C(=O)N(C)C)cc4)cc23)c1 | > 11.4 µM |
| O=[N+]([O-])c1ccc(S(=O)(=O)Cc2ccccc2)c2nonc12 | > 11.4 µM |
| CCN(CC)CCN1c2ccccc2Sc2ccc3ccccc3c21 | > 11.4 µM |
| Oc1c(C(O)(c2ccccc2)c2ccc3ccccc3c2O)ccc2ccccc12 | > 11.4 µM |
| Nc1nc(Sc2ccc([N+](=O)[O-])c3nonc23)c2[nH]cnc2n1 | > 11.4 µM |
| C[C@@H]1CCCN(C[C@@H](O)CN2CCCc3ccccc32)C1 | > 11.4 µM |
| CN(C)CCCN1c2ccccc2Sc2ccc3ccccc3c21 | > 11.4 µM |
| CN(C)CCCN1c2ccc3ccccc3c2Sc2cccc(Cl)c21 | > 11.4 µM |
| O=C1c2ccccc2C(O)(O)[C@@]1(O)[C@]1(O)C(=O)c2ccccc2C1(O)O | > 11.4 µM |
| CC(=O)Nc1ccc(Cc2ccc3[nH]c(=O)cc(C)c3c2)cc1 | > 11.4 µM |
| ClC(=Nc1cccc2ccccc12)N(c1ccccc1)c1ccccc1 | > 11.4 µM |
| CC(=O)Nc1nc(NC(C)=O)c2[nH]c(CO)nc2n1 | > 11.4 µM |
| OCCCNc1ncnc2[nH]ncc12 | > 11.4 µM |
| COc1ccc(C(=O)[C@H](Br)[C@H](Br)C(=O)O)cc1 | > 11.4 µM |
| C[N+](C)([O-])CCC=C1c2ccccc2CCc2ccccc21 | > 11.4 µM |
| COCCn1c(=O)c(CCc2ccccc2)nc2cnc(Oc3cccc(Cl)c3)nc21 | > 11.4 µM |
| O=C1C(Cl)=C(Sc2nnc3c4ccccc4c4ccccc4c3n2)C(=O)c2ccccc21 | > 11.4 µM |
| CC(CC(=O)O)(CC(=O)O)c1ccccc1 | > 11.4 µM |
| CN(C)CCCn1c2c3ccccc3ccc2c2oc(=O)c3ccccc3c21 | > 11.4 µM |
| COc1cccc2c1[C@H](CO)N1[C@H](C#N)[C@@H]3C[C@H](C(=O)O)[C@@H]([C@@H]1C2)N3C | > 11.4 µM |

| SMILES | Potency |
| --- | --- |
| Cc1ccc(-c2nc(-c3nccc4ccccc34)oc2-c2ccccc2)cc1 | > 11.4 µM |
| Oc1ccc2ccccc2c1CN(Cc1c(O)ccc2ccccc12)C1CCCCC1 | > 11.4 µM |
| O=C(c1ccncc1)N1CCC2(CCCN(c3cccc(-c4ccccc4)c3)C2)CC1 | > 11.4 µM |
| CCC1=C(C[C@H]2NCCc3ccccc32)C[C@@H]2c3cc(OC)c(OC)cc3CCN2C1 | > 11.4 µM |
| C[C@H]1CC(C)(C)C[C@@](OCCN2CCCCC2)(c2ccccc2)C1 | > 11.4 µM |
| CN1CCN(c2ncc3nc(-c4ccccc4)c(=O)n(Cc4ccc(F)cc4)c3n2)CC1 | > 11.4 µM |
| CN(C)c1ccc(N=Nc2cccc3ccoc23)cc1 | > 11.4 µM |
| N#Cc1c(NC(=O)C(F)(F)F)sc2c3c(=O)c4ccccc4c(=O)c=3oc3ccccc3c12 | > 11.4 µM |
| Nc1ncnc2c([C@@H]3O[C@@H](CO)[C@H](O)[C@@H]3O)nsc12 | > 11.4 µM |
| COc1ccc(-c2csc3c2[N+]2=CCC=C2C3=O)cc1 | > 11.4 µM |
| CN(C)CCCN1c2ccc(O)cc2Sc2ccc(Cl)cc21 | 9.49 µM (active) |
| N[C@@](CCc1ccccc1)(C(=O)O)c1ccccc1 | > 11.4 µM |
| COc1ccc(Oc2ncc3nc(CCc4ccccc4)c(=O)n(C4CC4)c3n2)cc1 | > 11.4 µM |
| C=C(C)COc1ccc2c(c1)CCC1C2CC[C@]2(C)C(=O)/C(=N/O)CC12 (stereo not given in full) | > 11.4 µM |
| O=C1c2ccccc2-c2cc([N+](=O)[O-])c([N+](=O)[O-])cc21 | > 11.4 µM |
| COc1ccc2nc3cc(Cl)ccc3c(Nc3ccc(O)c(CN4CCN(C)CC4)c3)c2c1 | > 11.4 µM |
| C[C@@]12CC[C@@H]3[C@@H](CC[C@H]4C[C@@H](O)CC[C@]43C)[C@H]1CC[C@@H]2c1cc(C(F)(F)F)n[nH]1 | > 11.4 µM |
| COc1ccc2c(c1)N(CC[C@H]1CCCCN1C)c1ccccc1S2 | > 11.4 µM |
| CSc1ccc2c(c1)N(CCCN(C)C)c1ccccc1S2 | > 11.4 µM |
| CC(=O)O[C@H]1CC[C@@]2(C)C(=CC[C@@H]3[C@@H]4CC[C@H](c5cc(C(F)(F)F)n(C(C)=O)n5)[C@]4(C)CC[C@@H]32)C1 | > 11.4 µM |

Target: Cytochrome P450 1A2 (Homo sapiens) (UniProt P05177)
Assay: p450-cyp1a2 (AID 410);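 for activity change, negative = inhibition: -100% = full effect of reference inhibitor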
Conditions: recombinant CYP1A2, luciferin-ME demethylation, luminescence; series mostly up to 11.4 µM
Outline: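 20nM CYP1A2, 100uM Luciferin-ME (=Km), 100mM KPO4; cpd 10 min RT; +NADPH regen, 60 min RT; stop/detect 20 min; luminescence. Normalized to furafylline 57 uM = full inhibition.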

Sequence of Cytochrome P450 1A2 (Homo sapiens) (P05177 whole entry, looked up): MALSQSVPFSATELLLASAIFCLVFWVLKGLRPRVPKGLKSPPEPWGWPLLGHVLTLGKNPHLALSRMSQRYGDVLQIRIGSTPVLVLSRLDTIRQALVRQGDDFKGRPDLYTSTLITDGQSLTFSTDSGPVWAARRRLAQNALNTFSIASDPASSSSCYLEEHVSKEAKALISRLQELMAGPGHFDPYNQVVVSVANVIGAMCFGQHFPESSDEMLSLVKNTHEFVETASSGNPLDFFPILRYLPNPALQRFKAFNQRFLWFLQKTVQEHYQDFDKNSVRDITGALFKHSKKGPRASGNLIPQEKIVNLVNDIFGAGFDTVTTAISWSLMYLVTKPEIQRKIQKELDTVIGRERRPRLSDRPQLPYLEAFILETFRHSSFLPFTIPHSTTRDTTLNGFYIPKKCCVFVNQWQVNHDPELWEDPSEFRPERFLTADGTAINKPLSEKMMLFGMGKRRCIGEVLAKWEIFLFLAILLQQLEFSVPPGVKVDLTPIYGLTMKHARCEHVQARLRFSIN

| SMILES | Potency | activity change, negative = inhibition |
| --- | --- | --- |
| Cc1cccc(CNc2ncnc3ccc(-c4ccc(C(=O)N(C)C)cc4)cc23)c1 | 15.8 µM (active) |  |
| O=[N+]([O-])c1ccc(S(=O)(=O)Cc2ccccc2)c2nonc12 |  | -5.3% [at 2.29 µM] |
| CCN(CC)CCN1c2ccccc2Sc2ccc3ccccc3c21 | 3.98 µM (active) |  |
| Oc1c(C(O)(c2ccccc2)c2ccc3ccccc3c2O)ccc2ccccc12 | 1 µM (active) |  |
| Nc1nc(Sc2ccc([N+](=O)[O-])c3nonc23)c2[nH]cnc2n1 |  | -26.1% [at 2.29 µM] |
| C[C@@H]1CCCN(C[C@@H](O)CN2CCCc3ccccc32)C1 | inactive |  |
| CN(C)CCCN1c2ccccc2Sc2ccc3ccccc3c21 |  | -2.2% [at 2.29 µM] |
| CN(C)CCCN1c2ccc3ccccc3c2Sc2cccc(Cl)c21 | 1 µM (active) |  |
| O=C1c2ccccc2C(O)(O)[C@@]1(O)[C@]1(O)C(=O)c2ccccc2C1(O)O |  | -7.5% [at 2.29 µM] |
| CC(=O)Nc1ccc(Cc2ccc3[nH]c(=O)cc(C)c3c2)cc1 | inactive |  |
| ClC(=Nc1cccc2ccccc12)N(c1ccccc1)c1ccccc1 | 1 µM (active) |  |
| CC(=O)Nc1nc(NC(C)=O)c2[nH]c(CO)nc2n1 | inactive |  |
| OCCCNc1ncnc2[nH]ncc12 | 6.31 µM (active) |  |
| COc1ccc(C(=O)[C@H](Br)[C@H](Br)C(=O)O)cc1 | 3.98 µM (active) |  |
| C[N+](C)([O-])CCC=C1c2ccccc2CCc2ccccc21 | 0.794 µM (active) |  |
| COCCn1c(=O)c(CCc2ccccc2)nc2cnc(Oc3cccc(Cl)c3)nc21 | 3.98 µM (active) |  |
| O=C1C(Cl)=C(Sc2nnc3c4ccccc4c4ccccc4c3n2)C(=O)c2ccccc21 | 0.398 µM (active) |  |
| CC(CC(=O)O)(CC(=O)O)c1ccccc1 | inactive |  |
| CN(C)CCCn1c2c3ccccc3ccc2c2oc(=O)c3ccccc3c21 | 0.316 µM (active) |  |
| COc1cccc2c1[C@H](CO)N1[C@H](C#N)[C@@H]3C[C@H](C(=O)O)[C@@H]([C@@H]1C2)N3C |  | -21% [at 2.29 µM] |

| SMILES | Potency | activity change, negative = inhibition |
| --- | --- | --- |
| Cc1ccc(-c2nc(-c3nccc4ccccc34)oc2-c2ccccc2)cc1 | 2.51 µM (active) |  |
| Oc1ccc2ccccc2c1CN(Cc1c(O)ccc2ccccc12)C1CCCCC1 | 0.631 µM (active) |  |
| O=C(c1ccncc1)N1CCC2(CCCN(c3cccc(-c4ccccc4)c3)C2)CC1 | 12.6 µM (active) |  |
| CCC1=C(C[C@H]2NCCc3ccccc32)C[C@@H]2c3cc(OC)c(OC)cc3CCN2C1 | inactive |  |
| C[C@H]1CC(C)(C)C[C@@](OCCN2CCCCC2)(c2ccccc2)C1 | inactive |  |
| CN1CCN(c2ncc3nc(-c4ccccc4)c(=O)n(Cc4ccc(F)cc4)c3n2)CC1 | inactive |  |
| CN(C)c1ccc(N=Nc2cccc3ccoc23)cc1 | 0.251 µM (active) |  |
| N#Cc1c(NC(=O)C(F)(F)F)sc2c3c(=O)c4ccccc4c(=O)c=3oc3ccccc3c12 | 1 µM (active) |  |
| Nc1ncnc2c([C@@H]3O[C@@H](CO)[C@H](O)[C@@H]3O)nsc12 |  | -16.8% [at 2.29 µM] |
| COc1ccc(-c2csc3c2[N+]2=CCC=C2C3=O)cc1 | 0.501 µM (active) |  |
| CN(C)CCCN1c2ccc(O)cc2Sc2ccc(Cl)cc21 | 0.631 µM (active) |  |
| N[C@@](CCc1ccccc1)(C(=O)O)c1ccccc1 | inactive |  |
| COc1ccc(Oc2ncc3nc(CCc4ccccc4)c(=O)n(C4CC4)c3n2)cc1 | 12.6 µM (active) |  |
| C=C(C)COc1ccc2c(c1)CCC1C2CC[C@]2(C)C(=O)/C(=N/O)CC12 (stereo not given in full) | inactive |  |
| O=C1c2ccccc2-c2cc([N+](=O)[O-])c([N+](=O)[O-])cc21 | 0.251 µM (active) |  |
| COc1ccc2nc3cc(Cl)ccc3c(Nc3ccc(O)c(CN4CCN(C)CC4)c3)c2c1 | 3.98 µM (active) |  |
| C[C@@]12CC[C@@H]3[C@@H](CC[C@H]4C[C@@H](O)CC[C@]43C)[C@H]1CC[C@@H]2c1cc(C(F)(F)F)n[nH]1 | 3.98 µM (active) |  |
| COc1ccc2c(c1)N(CC[C@H]1CCCCN1C)c1ccccc1S2 | 1.26 µM (active) |  |
| CSc1ccc2c(c1)N(CCCN(C)C)c1ccccc1S2 | 1.26 µM (active) |  |
| CC(=O)O[C@H]1CC[C@@]2(C)C(=CC[C@@H]3[C@@H]4CC[C@H](c5cc(C(F)(F)F)n(C(C)=O)n5)[C@]4(C)CC[C@@H]32)C1 | inactive |  |

Source: PubChem BioAssay (NCATS)
